From ChEMBL document CHEMBL4513216, “Probing the Open Global Health Chemical Diversity Library for Multistage-Active Starting Points for Next-Generation Antimalarials” (ACS Infect Dis, 2020) come the findings set out here.

The whole screen tested about 69,000 compounds, of which about 8,600 (12%) showed an effect of 50% or more. For the sample, strong results were picked, then their nearest neighbours and some compounds at random.

The experiment deals with Plasmodium berghei. In words: Screen against P. berghei liver stage (PbLuc), transformed with Luciferase, at 10uM. In kind it is functional, HepG2. The following applies: tested at 10 uM.
As for `Cc1nc(CN2CCN(C(=O)c3sccc3C)CC2)cs1`, the INHIBITION amounted to -117%.
The same measure for `Cn1nnc2c1CCN(Cc1nccs1)C2COCc1ccccc1` (stereo not given): 15.9%; for `CN(C)C(=O)CC1CC2(CCNCC2)c2cc(F)ccc21` (stereo not given): 59.1%; for `CCCc1nnc(NCCc2noc(C3CCCC3)n2)o1`: 22.5%.
The same measure for `CC(=O)N1CC(C(=O)Nc2cccc(OC(F)F)c2)C1`: 26%; for `CCn1nnc(NCc2cc(Cl)cc(Cl)c2OC)n1`: -11.6%; for `CC(C)NC(=O)N1CCC2(C1)CN(c1ccsc1)C(=O)CN2C` (stereo not given): 27.9%.
The same measure for `CCN(CC)C(=O)c1c(Br)cnn1CC`: 29.3%; for `COc1cccc(CC2CCCN2CC(N)=O)c1` (stereo not given): 35%; for `CN1CCN(CCOc2ccc(NC(=O)c3ccncc3)cc2)CC1`: 27%.
Consider `CC(C)(C)NC[C@@H]1CCC[C@@H]2CN(Cc3csnn3)C[C@@H]21`, for which the INHIBITION amounted to -39.2%.
The same measure for `CC(C)(C)CN1CCCC12Cc1ccccc1CNC2=O` (stereo not given): 32.5%; for `CN(Cc1cccnc1)C1CC2(CCN(C(=O)c3cnccn3)CC2)C1`: 21.7%.
The same measure for `CCC(C)Oc1ccc(CNCCc2c[nH]cn2)cc1Cl` (stereo not given): 66.8%; for `Cc1nn(C)c(N(C)C)c1CNC(C)COc1ccccc1F` (stereo not given): 23.4%.
The same measure for `O=C(NCC1CC2(CO1)CN(c1ncccn1)C2)C1CCC1` (stereo not given): 27.6%; for `CN(Cc1noc(C2CC2)n1)C1CCN(Cc2nnc(C3CC3)o2)C1` (stereo not given): 51.6%.
In the case of `CCn1c(O)c(C(C)=O)c2cc(C)ccc21`, the INHIBITION is on record as 33.4%.
The same measure for `COC(=O)c1ccc(NC(=O)CCc2ccco2)cc1`: -13.6%; for `COc1cccc(S(=O)(=O)CCN2CCCC2c2ccc[nH]2)c1` (stereo not given): 32.3%; for `COc1ccc(CNc2c(C)nn(C(C)C)c2C)cc1OC`: 62.8%.
With `O=C(NCCCn1ccnc1)N1CCCC1c1ccsc1` (stereo not given), the INHIBITION stood at 28.4%.
Regarding `Cc1ccc(CC(=O)NC(C)C(=O)N2CCS(=O)(=O)CC2)cc1` (stereo not given), the INHIBITION was -11.1%.
The same measure for `CN(Cc1ccsc1)C(=O)COC(=O)c1cc(Cl)c[nH]1`: 14.8%.
The same measure for `Cc1csc(C2CCCN(C(=O)Cn3ccccc3=O)C2)n1` (stereo not given): -17.6%; for `CCc1ccc(CN2CCN(c3cccc(OC)c3)C(=O)C2)nc1`: -8.99%.
The same measure for `c1cc(CNc2ncc(-c3cnccn3)c([C@@H]3CCCO3)n2)ccn1`: 5.34%.
As to `CC(CN1CCOCC1)NCC1CCN(c2cnn(C)c(=O)c2)CC1` (stereo not given), the INHIBITION came to 33.5%.
Consider `Cc1nnc2n1CCN(C(=O)c1cn(-c3ccccc3)nn1)C2`, for which the INHIBITION was -53.6%.
Turning to `CC(=O)N1CCn2c(-c3ccccc3)cnc2C12CCNCC2`, the INHIBITION was 33%.
The same measure for `CN1CCN([C@H]2CCN(C(=O)c3cc(Cl)cn3C)C[C@H]2CCCO)CC1`: 64.3%; for `CN(Cc1cccnc1)CC1CC12CCN(c1nncs1)CC2` (stereo not given): 16.9%.
In the case of `CCN(C)S(=O)(=O)N1CCCC(CO)(CC=C(C)C)C1` (stereo not given), the INHIBITION is recorded as -3.96%.
On to `COc1cccc(CN2CCCC3(CCN(C(=O)c4ccco4)C3)C2)c1` (stereo not given), for which the INHIBITION is listed as 69.1%.
The same measure for `COc1ccc(CC(=O)NC2CCc3nc(C)cn3C2)cc1` (stereo not given): 46.6%.
As to `Cc1cc(-c2nn(C)c(Cl)c2CN2CCN(C)C(C(=O)O)C2)no1` (stereo not given), the INHIBITION is recorded as 59.4%.
The same measure for `CCC1c2ccsc2CCN1C(=O)NCc1ccnc(N(C)C)c1` (stereo not given): -0.44%; for `CCN(Cc1ccncc1)c1cc(C2CCCNC2)nc(C)n1` (stereo not given): 53.7%.
On to `CCc1nccn1CC(=O)N1C[C@@H]2CC[C@H]1CN(S(=O)(=O)N(C)C)C2`, for which the INHIBITION stood at 17%.
The same measure for `CCn1cc(N)c(-c2nnc3n2CCCC3)n1`: 21.9%; for `COCCC(=O)N1CCC(c2cc(O)n(C)n2)C1` (stereo not given): 0.301%; for `N#CCc1ccc(NC(=O)Cn2cc(I)cn2)cc1`: 36.6%.
Consider `Cc1ccc(C)c(S(=O)(=O)CCN2CCc3c(ncn3C)C2)c1`, for which the INHIBITION was 19.4%.
As to `CN(C)CC(=O)N1CC2(CCN(Cc3ccccc3)C2)C1`, the INHIBITION worked out at -2.35%.
The same measure for `Cc1cnc(N2CCC(OCCN3CCCCC3)C2)nc1C` (stereo not given): 54.5%.
The same measure for `CCc1ccccc1OC1CN(C(=O)c2ccnc(OC)c2)C1`: 61.1%; for `CC(C)(O)C1CCN(C(=O)Nc2nc(-c3ccccc3)ns2)CC1`: 58.9%; for `CN1CCOCC2(CCCN(C(=O)c3cnccn3)C2)C1` (stereo not given): 18.3%.
The same measure for `CNc1cc(CCNC(=O)C2CCCC2)nc(-c2ccccn2)n1`: -9.34%; for `COc1ccc(CCNc2cc(-c3nc(C)no3)ccn2)cc1OC`: 10.8%; for `CC(=O)N1CCC(c2ncc3c(n2)CCN(C(=O)c2ccccc2)C3)C1` (stereo not given): 1.5%.
On to `COc1c(CNC2CCCOc3ccc(F)cc32)c(C)nn1C` (stereo not given), for which the INHIBITION is given as -63.5%.
Turning to `CO[C@H]1CNC[C@@H]1NC(=O)CCc1nc(-c2ccccc2)no1`, the INHIBITION is 0.426%.
The same measure for `CCc1cccc(CC)c1NC(=O)c1ccccc1N(C)S(C)(=O)=O`: 26.9%.
The same measure for `CCOc1cccc(C(C)NCc2ccc(OC)c(OC)c2OC)c1` (stereo not given): 38.5%.
As to `CN(Cc1cccc(CCN)c1)Cc1cccc2ncccc12`, the INHIBITION was 20.3%.
The same measure for `Cc1cc(N2CCOCC(Cc3ccc4[nH]ccc4c3)C2)ncn1` (stereo not given): 67.7%.
The same measure for `CCOC(C)c1noc(CN2CCN(CC3CCCC3)CC2)n1` (stereo not given): 28%; for `CCN1CCCC(O)(CN(C)Cc2ccccc2F)C1` (stereo not given): 8.46%; for `COc1cccc(-c2n[nH]cc2CNC2CCC(O)CC2)c1` (stereo not given): 19.4%.
As to `Cc1cc(C)n(C2CCCN(C(=O)c3ccc(F)c(F)c3)C2)n1` (stereo not given), the INHIBITION is given as 18.7%.
`COCCN(Cc1ccoc1)S(=O)(=O)c1ccc(F)c(C)c1`: the INHIBITION is listed as 0.348%.
With `Cc1cc2nc(C(C)C)cc(NCCNc3ncccc3C)n2n1`, the INHIBITION stood at 64.2%.
The same measure for `O=C(Cc1cccs1)N1CCn2cc(Cn3cccn3)nc2C1`: -2.72%; for `CCS(=O)(=O)N1C[C@H]2CCC[C@@]2(COc2ccccn2)C1`: -23.7%; for `CN(Cc1ccco1)[C@@H]1CN(Cc2ccoc2)C[C@@H]2CCCO[C@@H]21`: 41.3%.
The same measure for `C[C@@H]1C[C@@H]2CCN(Cc3ccncc3)C[C@H]2O1`: 15.9%; for `Cn1ccnc1CN1CCC2(CC1)CN(Cc1cccnc1)C(=O)CO2`: 57.4%.
Turning to `C[C@H]1C(=O)NC[C@H]2CN(CCc3ccccc3)C[C@H]21`, the INHIBITION is on record as -23.3%.
The same measure for `Cc1ccccc1N1CC2(CCN(Cc3nccn3C)C2)CC1=O` (stereo not given): 25.2%.
